# Assay results published in paper PMC11006913.
# Assays:
# Assay in all cases: PBM; 200 nM protein, PBS
# Conditions in all cases: dsDNA, one strand shown
# [1] = target: HOXC9 (Homo sapiens, UniProt P31274 178-260, K195R)
# [2] = target: PRRX1 (Homo sapiens, UniProt P54821 80-166, F113S)
# [3] = target: HOXC9 (Homo sapiens, UniProt P31274 178-260)
# [4] = target: ALX1 (Homo sapiens, UniProt Q15699 118-204, L144V)
# [5] = target: HOXC9 (Homo sapiens, UniProt P31274 178-260, R193K)
# [6] = target: ALX1 (Homo sapiens, UniProt Q15699 118-204, L144R)
# [7] = target: HOXC9 (Homo sapiens, UniProt P31274 178-260, R222W)
# [8] = target: ALX1 (Homo sapiens, UniProt Q15699 118-204)
# [9] = target: PRRX1 (Homo sapiens, UniProt P54821 80-166)
# [10] = target: ALX4 (Homo sapiens, UniProt Q9H161 200-286)
# [11] = target: ALX4 (Homo sapiens, UniProt Q9H161 200-286, Q225E)
# [12] = target: HOXA4 (Homo sapiens, UniProt Q00056 201-287, W262R)
# [13] = target: HOXA4 (Homo sapiens, UniProt Q00056 201-287)
# [14] = target: HOXA4 (Homo sapiens, UniProt Q00056 201-287, W262F)
# [15] = target: HOXC10 (Homo sapiens, UniProt Q9NYD6 254-340)
# [16] = target: HOXC10 (Homo sapiens, UniProt Q9NYD6 254-340, K271E)
# [17] = target: HOXB6 (Homo sapiens, UniProt P17509 132-218)
# [18] = target: HOXA7 (Homo sapiens, UniProt P31268 116-202)
# [19] = target: ALX3 (Homo sapiens, UniProt O95076 139-225, N203Q)
# [20] = target: ALX3 (Homo sapiens, UniProt O95076 139-225)
# [21] = target: ALX3 (Homo sapiens, UniProt O95076 139-225, L168Q)
# [22] = target: ALX3 (Homo sapiens, UniProt O95076 139-225, L168V)
# [23] = target: HOXA7 (Homo sapiens, UniProt P31268 116-202, W177C)
# [24] = target: ALX3 (Homo sapiens, UniProt O95076 139-225, N203S)
# [25] = target: MSX2 (Homo sapiens, UniProt P35548 130-214, R199I)
# [26] = target: MSX2 (Homo sapiens, UniProt P35548 130-214)
# [27] = target: MSX2 (Homo sapiens, UniProt P35548 130-214, F161Y)
# [28] = target: NKX3-2 (Homo sapiens, UniProt P78367 192-278, P234S)
# [29] = target: NKX3-2 (Homo sapiens, UniProt P78367 192-278)
# Sequence of NKX3-2 (Homo sapiens, UniProt P78367 192-278) (P78367 192-278): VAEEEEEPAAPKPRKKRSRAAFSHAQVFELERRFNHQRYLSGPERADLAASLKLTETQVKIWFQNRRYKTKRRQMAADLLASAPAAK
# Sequence of HOXA4 (Homo sapiens, UniProt Q00056 201-287, W262R) (Q00056 201-287 W262R): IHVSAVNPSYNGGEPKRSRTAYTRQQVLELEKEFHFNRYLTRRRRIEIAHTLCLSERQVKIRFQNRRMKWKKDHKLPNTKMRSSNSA
# Sequence of ALX4 (Homo sapiens, UniProt Q9H161 200-286) (Q9H161 200-286): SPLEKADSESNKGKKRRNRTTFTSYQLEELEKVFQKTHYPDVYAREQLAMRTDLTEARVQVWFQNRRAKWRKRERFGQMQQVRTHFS
# Sequence of HOXA4 (Homo sapiens, UniProt Q00056 201-287) (Q00056 201-287): as the sequence (Q00056 201-287 W262R) above, with R62W counted along it
# Sequence of HOXC9 (Homo sapiens, UniProt P31274 178-260, R222W) (P31274 178-260 R222W): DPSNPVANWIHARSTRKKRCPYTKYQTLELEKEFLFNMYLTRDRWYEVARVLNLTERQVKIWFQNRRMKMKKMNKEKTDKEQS
# Sequence of ALX4 (Homo sapiens, UniProt Q9H161 200-286, Q225E) (Q9H161 200-286 Q225E): as the sequence (Q9H161 200-286) above, with Q26E counted along it
# Sequence of HOXC9 (Homo sapiens, UniProt P31274 178-260, K195R) (P31274 178-260 K195R): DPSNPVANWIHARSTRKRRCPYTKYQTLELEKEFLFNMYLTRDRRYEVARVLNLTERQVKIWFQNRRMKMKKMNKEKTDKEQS
# Sequence of HOXC9 (Homo sapiens, UniProt P31274 178-260) (P31274 178-260): as the sequence (P31274 178-260 R222W) above, with W45R counted along it
# Sequence of HOXC9 (Homo sapiens, UniProt P31274 178-260, R193K) (P31274 178-260 R193K): as the sequence (P31274 178-260 R222W) above, with R16K, W45R counted along it
# Sequence of ALX1 (Homo sapiens, UniProt Q15699 118-204, L144R) (Q15699 118-204 L144R): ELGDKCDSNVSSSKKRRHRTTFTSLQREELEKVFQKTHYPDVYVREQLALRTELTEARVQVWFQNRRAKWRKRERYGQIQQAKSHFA
# Sequence of ALX1 (Homo sapiens, UniProt Q15699 118-204, L144V) (Q15699 118-204 L144V): as the sequence (Q15699 118-204 L144R) above, with R27V counted along it
# Sequence of HOXC10 (Homo sapiens, UniProt Q9NYD6 254-340, K271E) (Q9NYD6 254-340 K271E): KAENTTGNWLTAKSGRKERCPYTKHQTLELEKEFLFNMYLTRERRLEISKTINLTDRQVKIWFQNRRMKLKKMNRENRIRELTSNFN
# Sequence of ALX1 (Homo sapiens, UniProt Q15699 118-204) (Q15699 118-204): as the sequence (Q15699 118-204 L144R) above, with R27L counted along it
# Sequence of HOXC10 (Homo sapiens, UniProt Q9NYD6 254-340) (Q9NYD6 254-340): as the sequence (Q9NYD6 254-340 K271E) above, with E18K counted along it
# Sequence of HOXA7 (Homo sapiens, UniProt P31268 116-202, W177C) (P31268 116-202 W177C): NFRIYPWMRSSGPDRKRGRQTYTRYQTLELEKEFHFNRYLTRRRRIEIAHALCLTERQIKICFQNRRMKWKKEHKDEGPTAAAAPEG
# Sequence of PRRX1 (Homo sapiens, UniProt P54821 80-166, F113S) (P54821 80-166 F113S): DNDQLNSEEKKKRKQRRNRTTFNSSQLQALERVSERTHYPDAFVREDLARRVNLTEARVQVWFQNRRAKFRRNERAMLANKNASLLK
# Sequence of MSX2 (Homo sapiens, UniProt P35548 130-214) (P35548 130-214): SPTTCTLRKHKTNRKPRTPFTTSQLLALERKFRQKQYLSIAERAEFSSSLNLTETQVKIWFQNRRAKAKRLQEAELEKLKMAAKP
# Sequence of PRRX1 (Homo sapiens, UniProt P54821 80-166) (P54821 80-166): as the sequence (P54821 80-166 F113S) above, with S34F counted along it
# Sequence of HOXA4 (Homo sapiens, UniProt Q00056 201-287, W262F) (Q00056 201-287 W262F): as the sequence (Q00056 201-287 W262R) above, with R62F counted along it
# Sequence of HOXA7 (Homo sapiens, UniProt P31268 116-202) (P31268 116-202): as the sequence (P31268 116-202 W177C) above, with C62W counted along it
# Sequence of MSX2 (Homo sapiens, UniProt P35548 130-214, F161Y) (P35548 130-214 F161Y): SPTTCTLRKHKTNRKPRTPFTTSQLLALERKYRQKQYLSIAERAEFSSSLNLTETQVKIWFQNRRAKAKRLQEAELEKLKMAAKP
# Sequence of MSX2 (Homo sapiens, UniProt P35548 130-214, R199I) (P35548 130-214 R199I): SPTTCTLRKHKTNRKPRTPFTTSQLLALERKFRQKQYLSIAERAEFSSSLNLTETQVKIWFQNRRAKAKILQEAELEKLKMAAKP
# Sequence of NKX3-2 (Homo sapiens, UniProt P78367 192-278, P234S) (P78367 192-278 P234S): as the sequence (P78367 192-278) above, with P43S counted along it
# Sequence of ALX3 (Homo sapiens, UniProt O95076 139-225) (O95076 139-225): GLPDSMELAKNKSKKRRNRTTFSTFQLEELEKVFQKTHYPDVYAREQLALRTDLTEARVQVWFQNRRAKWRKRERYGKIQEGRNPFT
# Sequence of ALX3 (Homo sapiens, UniProt O95076 139-225, L168Q) (O95076 139-225 L168Q): as the sequence (O95076 139-225) above, with L30Q counted along it
# Sequence of ALX3 (Homo sapiens, UniProt O95076 139-225, L168V) (O95076 139-225 L168V): as the sequence (O95076 139-225) above, with L30V counted along it
# Sequence of ALX3 (Homo sapiens, UniProt O95076 139-225, N203S) (O95076 139-225 N203S): as the sequence (O95076 139-225) above, with N65S counted along it
# Sequence of HOXB6 (P17509 132-218): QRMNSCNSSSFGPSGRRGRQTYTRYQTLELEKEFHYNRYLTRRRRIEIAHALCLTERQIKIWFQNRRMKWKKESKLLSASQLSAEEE
# Sequence of ALX3 (Homo sapiens, UniProt O95076 139-225, N203Q) (O95076 139-225 N203Q): as the sequence (O95076 139-225) above, with N65Q counted along it
sequence,measurement,setting,value
CAGACGGC,binding signal,[1],"9.46 upbm affinity estimate (log intensity, higher = more binding, comparable within an allelic series)"
same,binding signal,[2],"9.13 upbm affinity estimate (log intensity, higher = more binding, comparable within an allelic series)"
same,binding signal,[3],"9.65 upbm affinity estimate (log intensity, higher = more binding, comparable within an allelic series)"
same,binding signal,[4],"6.56 upbm affinity estimate (log intensity, higher = more binding, comparable within an allelic series)"
same,binding signal,[5],"9.48 upbm affinity estimate (log intensity, higher = more binding, comparable within an allelic series)"
same,binding signal,[6],"6.52 upbm affinity estimate (log intensity, higher = more binding, comparable within an allelic series)"
same,binding signal,[7],"9.64 upbm affinity estimate (log intensity, higher = more binding, comparable within an allelic series)"
same,binding signal,[8],"6.59 upbm affinity estimate (log intensity, higher = more binding, comparable within an allelic series)"
same,binding signal,[9],"9.37 upbm affinity estimate (log intensity, higher = more binding, comparable within an allelic series)"
CCAGTGGG,binding signal,[1],"9.58 upbm affinity estimate (log intensity, higher = more binding, comparable within an allelic series)"
same,binding signal,[10],"8.11 upbm affinity estimate (log intensity, higher = more binding, comparable within an allelic series)"
same,binding signal,[11],"8.16 upbm affinity estimate (log intensity, higher = more binding, comparable within an allelic series)"
same,binding signal,[3],"9.54 upbm affinity estimate (log intensity, higher = more binding, comparable within an allelic series)"
same,binding signal,[4],"6.51 upbm affinity estimate (log intensity, higher = more binding, comparable within an allelic series)"
same,binding signal,[5],"9.48 upbm affinity estimate (log intensity, higher = more binding, comparable within an allelic series)"
same,binding signal,[6],"6.46 upbm affinity estimate (log intensity, higher = more binding, comparable within an allelic series)"
same,binding signal,[7],"9.57 upbm affinity estimate (log intensity, higher = more binding, comparable within an allelic series)"
same,binding signal,[8],"6.33 upbm affinity estimate (log intensity, higher = more binding, comparable within an allelic series)"
CATTTGGG,binding signal,[12],"10.1 upbm affinity estimate (log intensity, higher = more binding, comparable within an allelic series)"
same,binding signal,[13],"11.3 upbm affinity estimate (log intensity, higher = more binding, comparable within an allelic series)"
same,binding signal,[14],"10.3 upbm affinity estimate (log intensity, higher = more binding, comparable within an allelic series)"
GGTAATAA,binding signal,[1],"12.4 upbm affinity estimate (log intensity, higher = more binding, comparable within an allelic series)"
same,binding signal,[15],"12.2 upbm affinity estimate (log intensity, higher = more binding, comparable within an allelic series)"
same,binding signal,[3],"12.6 upbm affinity estimate (log intensity, higher = more binding, comparable within an allelic series)"
same,binding signal,[5],"12.5 upbm affinity estimate (log intensity, higher = more binding, comparable within an allelic series)"
same,binding signal,[16],"11.9 upbm affinity estimate (log intensity, higher = more binding, comparable within an allelic series)"
same,binding signal,[7],"10.9 upbm affinity estimate (log intensity, higher = more binding, comparable within an allelic series)"
ATATAACG,binding signal,[12],"10.4 upbm affinity estimate (log intensity, higher = more binding, comparable within an allelic series)"
same,binding signal,[13],"11.4 upbm affinity estimate (log intensity, higher = more binding, comparable within an allelic series)"
same,binding signal,[17],"10.7 upbm affinity estimate (log intensity, higher = more binding, comparable within an allelic series)"
AATCGATG,binding signal,[12],"10.4 upbm affinity estimate (log intensity, higher = more binding, comparable within an allelic series)"
same,binding signal,[13],"11.7 upbm affinity estimate (log intensity, higher = more binding, comparable within an allelic series)"
GCCCGAGC,binding signal,[1],"9.54 upbm affinity estimate (log intensity, higher = more binding, comparable within an allelic series)"
same,binding signal,[10],"8.18 upbm affinity estimate (log intensity, higher = more binding, comparable within an allelic series)"
same,binding signal,[11],"8.13 upbm affinity estimate (log intensity, higher = more binding, comparable within an allelic series)"
same,binding signal,[3],"9.62 upbm affinity estimate (log intensity, higher = more binding, comparable within an allelic series)"
same,binding signal,[5],"9.44 upbm affinity estimate (log intensity, higher = more binding, comparable within an allelic series)"
same,binding signal,[7],"9.78 upbm affinity estimate (log intensity, higher = more binding, comparable within an allelic series)"
CGCTTAAC,binding signal,[12],"10.2 upbm affinity estimate (log intensity, higher = more binding, comparable within an allelic series)"
same,binding signal,[13],"11.2 upbm affinity estimate (log intensity, higher = more binding, comparable within an allelic series)"
same,binding signal,[14],"10.3 upbm affinity estimate (log intensity, higher = more binding, comparable within an allelic series)"
AGCAGCCC,binding signal,[1],"9.76 upbm affinity estimate (log intensity, higher = more binding, comparable within an allelic series)"
same,binding signal,[18],"8.64 upbm affinity estimate (log intensity, higher = more binding, comparable within an allelic series)"
same,binding signal,[3],"9.83 upbm affinity estimate (log intensity, higher = more binding, comparable within an allelic series)"
same,binding signal,[19],"7.76 upbm affinity estimate (log intensity, higher = more binding, comparable within an allelic series)"
same,binding signal,[5],"9.78 upbm affinity estimate (log intensity, higher = more binding, comparable within an allelic series)"
same,binding signal,[20],"7.62 upbm affinity estimate (log intensity, higher = more binding, comparable within an allelic series)"
same,binding signal,[21],"7.67 upbm affinity estimate (log intensity, higher = more binding, comparable within an allelic series)"
same,binding signal,[7],"9.61 upbm affinity estimate (log intensity, higher = more binding, comparable within an allelic series)"
same,binding signal,[22],"7.75 upbm affinity estimate (log intensity, higher = more binding, comparable within an allelic series)"
same,binding signal,[23],"8.34 upbm affinity estimate (log intensity, higher = more binding, comparable within an allelic series)"
same,binding signal,[24],"7.72 upbm affinity estimate (log intensity, higher = more binding, comparable within an allelic series)"
ATATTGAG,binding signal,[12],"10.3 upbm affinity estimate (log intensity, higher = more binding, comparable within an allelic series)"
same,binding signal,[13],"10.9 upbm affinity estimate (log intensity, higher = more binding, comparable within an allelic series)"
GGCGCGCC,binding signal,[1],"9.93 upbm affinity estimate (log intensity, higher = more binding, comparable within an allelic series)"
same,binding signal,[2],"9.33 upbm affinity estimate (log intensity, higher = more binding, comparable within an allelic series)"
same,binding signal,[3],"10.1 upbm affinity estimate (log intensity, higher = more binding, comparable within an allelic series)"
same,binding signal,[25],"9.71 upbm affinity estimate (log intensity, higher = more binding, comparable within an allelic series)"
same,binding signal,[5],"9.89 upbm affinity estimate (log intensity, higher = more binding, comparable within an allelic series)"
same,binding signal,[26],"10.1 upbm affinity estimate (log intensity, higher = more binding, comparable within an allelic series)"
same,binding signal,[7],"9.82 upbm affinity estimate (log intensity, higher = more binding, comparable within an allelic series)"
same,binding signal,[27],"10 upbm affinity estimate (log intensity, higher = more binding, comparable within an allelic series)"
same,binding signal,[9],"9.73 upbm affinity estimate (log intensity, higher = more binding, comparable within an allelic series)"
CAAGCTCG,binding signal,[1],"9.46 upbm affinity estimate (log intensity, higher = more binding, comparable within an allelic series)"
same,binding signal,[18],"8.21 upbm affinity estimate (log intensity, higher = more binding, comparable within an allelic series)"
same,binding signal,[3],"9.49 upbm affinity estimate (log intensity, higher = more binding, comparable within an allelic series)"
same,binding signal,[5],"9.44 upbm affinity estimate (log intensity, higher = more binding, comparable within an allelic series)"
same,binding signal,[7],"9.62 upbm affinity estimate (log intensity, higher = more binding, comparable within an allelic series)"
same,binding signal,[23],"8.29 upbm affinity estimate (log intensity, higher = more binding, comparable within an allelic series)"
same,binding signal,[28],"10.3 upbm affinity estimate (log intensity, higher = more binding, comparable within an allelic series)"
same,binding signal,[29],"10.3 upbm affinity estimate (log intensity, higher = more binding, comparable within an allelic series)"
CTCGCGAG,binding signal,[1],"9.76 upbm affinity estimate (log intensity, higher = more binding, comparable within an allelic series)"
same,binding signal,[15],"10 upbm affinity estimate (log intensity, higher = more binding, comparable within an allelic series)"
same,binding signal,[3],"9.82 upbm affinity estimate (log intensity, higher = more binding, comparable within an allelic series)"
same,binding signal,[5],"9.78 upbm affinity estimate (log intensity, higher = more binding, comparable within an allelic series)"
same,binding signal,[16],"10.1 upbm affinity estimate (log intensity, higher = more binding, comparable within an allelic series)"
same,binding signal,[7],"9.89 upbm affinity estimate (log intensity, higher = more binding, comparable within an allelic series)"
CTCATCTA,binding signal,[12],"10.3 upbm affinity estimate (log intensity, higher = more binding, comparable within an allelic series)"
same,binding signal,[13],"11.5 upbm affinity estimate (log intensity, higher = more binding, comparable within an allelic series)"
CGCGGTGC,binding signal,[1],"9.77 upbm affinity estimate (log intensity, higher = more binding, comparable within an allelic series)"
same,binding signal,[10],"8.05 upbm affinity estimate (log intensity, higher = more binding, comparable within an allelic series)"
same,binding signal,[11],"8.13 upbm affinity estimate (log intensity, higher = more binding, comparable within an allelic series)"
same,binding signal,[3],"9.77 upbm affinity estimate (log intensity, higher = more binding, comparable within an allelic series)"
same,binding signal,[25],"9.6 upbm affinity estimate (log intensity, higher = more binding, comparable within an allelic series)"
same,binding signal,[5],"9.76 upbm affinity estimate (log intensity, higher = more binding, comparable within an allelic series)"
same,binding signal,[26],"9.52 upbm affinity estimate (log intensity, higher = more binding, comparable within an allelic series)"
same,binding signal,[7],"9.74 upbm affinity estimate (log intensity, higher = more binding, comparable within an allelic series)"
same,binding signal,[27],"9.68 upbm affinity estimate (log intensity, higher = more binding, comparable within an allelic series)"
